Laboratory results from PubChem BioAssay (EPA / NIEHS).
The source made the active and inactive calls. How the source made its calls: active means hit-call score of the fitted dose curve at least 0.9, where 1 is the maximum; inactive means score below 0.9.

How the values were obtained:
[1] = ATG_CRE_CIS: Attagene CIS-FACTORIAL HepG2 Assay for human cAMP Responsive Element (CRE) binding protein 3 (AID 2282926); details: HepG2 CRE cis-reporter, Attagene multiplexed mRNA; actives raise or lower the signal
In short: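 Transfected HepG2 were treated for 24 hours, then RNA was extracted and reporter cDNA amplified with sequence-specific primers. Labelled fragments were separated by capillary electrophoresis, and the CRE signal was fitted bidirectionally with DMSO as baseline.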

[2] = molecular target: CCAAT/enhancer-binding protein beta (Homo sapiens) (UniProt P17676); assay: ATG_C_EBP_CIS: Attagene CIS-FACTORIAL HepG2 Assay for human CCAAT/Enhancer Binding Protein (C/EBP) beta (AID 2282927); details: HepG2 Attagene cis-factorial transcription factor reporter; actives raise or lower the signal
In short: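 HepG2, transient MRTU transfection, 24 h treatment. RT-PCR plus CE fluorescence; DMSO negative control, bidirectional fit.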

[3] = ATG_AP_1_CIS: Attagene CIS-FACTORIAL HepG2 Assay for human Activator Protein 1 (AP-1) (AID 2282931); details: HepG2 Attagene cis-factorial AP-1 reporter mRNA; actives raise or lower the signal
In short: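 Endogenous transcription-factor activity in human HepG2 liver cells is read through a cis-promoter reporter transcript, sampled 24 h after dosing. Detection uses RT-PCR with capillary electrophoresis; values come from bidirectional fitting relative to DMSO.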

[4] = ATG_AP_2_CIS: Attagene CIS-FACTORIAL HepG2 Assay for human Activator Protein 2 (AP-2) (AID 2282932); details: HepG2 AP-2 cis-reporter, Attagene transcription factor profiling; actives raise or lower the signal
In short: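 HepG2 cells transiently transfected with cis-element reporter units and exposed for 24 h. Reporter mRNA measured by RT-PCR, FAM labelling, HpaI digestion and capillary electrophoresis. Changes in either direction fitted relative to DMSO.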

[5] = ATG_BRE_CIS: Attagene CIS-FACTORIAL HepG2 Assay for human Bone Morphogenetic Protein (BMP) Response Element (BRE) (AID 2282933); details: HepG2 BMP response element reporter, Attagene transcription factor profiling; actives raise or lower the signal
In short: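 Transient MRTU transfection of human HepG2 liver cells; 24 h compound treatment; total RNA isolated, reverse-transcribed, PCR-amplified, 6-FAM labelled, HpaI-cut, capillary electrophoresis. DMSO = negative control/baseline, bidirectional fit.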

[6] = ATG_E_Box_CIS: Attagene CIS-FACTORIAL HepG2 Assay for human Enhancer Box (E-box) (AID 2282936); details: HepG2 E-box cis-reporter transcription, actives raise or lower the signal
In short: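 HepG2 cells transiently transfected with multiplexed cis-element reporter units, dosed 24 h; reporter mRNA quantified by RT-PCR, 6-FAM labelling, HpaI digestion and capillary electrophoresis. E-box (USF1) signal fitted bidirectionally vs DMSO.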

[7] = ATG_M_61_CIS: Attagene CIS-FACTORIAL HepG2 Assay for M61 Transcription Factor (Internal Marker) (AID 2282937); details: HepG2 Attagene CIS-FACTORIAL M61 internal marker reporter; actives raise or lower the signal
In short: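 Cells were transfected with reporter units under cis-regulatory promoters, treated with chemicals for 24 h, then lysed for RNA. Reporter transcripts were quantified by RT-PCR and capillary electrophoresis, and activity was fitted bidirectionally against DMSO.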

[8] = ATG_EGR_CIS: Attagene CIS-FACTORIAL HepG2 Assay for human Early Growth Response 1 (EGR1) (AID 2282938); details: HepG2 Attagene CIS-FACTORIAL EGR reporter mRNA; actives raise or lower the signal
In short: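 Endogenous TF activity in HepG2 liver cells was gauged through cis-promoter reporter constructs transiently transfected. After 24 h dosing, reporter mRNA was quantified by RT-PCR and capillary electrophoresis, and curves fitted in both directions versus DMSO.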

[9] = ATG_Ets_CIS: Attagene CIS-FACTORIAL HepG2 Assay for human Erythroblast Transformation Specific (ETS) (AID 2282941); details: HepG2 ETS cis-reporter transcription, actives raise or lower the signal
In short: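 After transient cis-reporter transfection, HepG2 cells receive test chemical for 24 h. Reporter mRNA levels, measured by RT-PCR and capillary electrophoresis fluorescence, are analysed bidirectionally relative to the DMSO baseline.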

[10] = ATG_FoxO_CIS: Attagene CIS-FACTORIAL HepG2 Assay for human Forkhead box O (FoxO) (AID 2282943); details: HepG2 Attagene cis-reporter, FoxO element, mRNA; actives raise or lower the signal
In short: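 Transfected HepG2 reporter cells exposed to test chemical for 24 h; reporter RNA measured by reverse transcription, PCR and fluorescent capillary electrophoresis; curves fitted for increases and decreases against DMSO.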

[11] = ATG_GATA_CIS: Attagene CIS-FACTORIAL HepG2 Assay for human GATA Binding Protein (AID 2282944); details: HepG2 GATA cis-element reporter, Attagene multiplex mRNA; actives raise or lower the signal
In short: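 Transient MRTU transfection, HepG2, 24 h compound exposure. Total RNA → oligo(dT) RT → PCR → 6-FAM primer extension → HpaI cut → CE. Bidirectional fit vs DMSO.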

[12] = ATG_M_32_CIS: Attagene CIS-FACTORIAL HepG2 Assay for M32 Transcription Factor (Internal Marker) (AID 2282949); details: HepG2 Attagene cis-factorial M32 reporter, mRNA; actives raise or lower the signal;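 further: background control marker of the multiplexed CIS panel rather than a real target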
In short: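 Fluorescent capillary electrophoresis peaks of HpaI-digested, FAM-labelled RT-PCR reporter products give the signal. Source: transiently transfected human liver HepG2 cells, 24 h after chemical dosing; bidirectional fitting against DMSO.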

[13] = ATG_M_06_CIS: Attagene CIS-FACTORIAL HepG2 Assay for M06 Transcription Factor (Internal Marker) (AID 2282950); details: HepG2 Attagene CIS-FACTORIAL M06 internal marker reporter; actives raise or lower the signal
In short: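 Read-out is fluorescence of labelled reporter cDNA fragments resolved by capillary electrophoresis after RT-PCR. Cells: HepG2 carrying transfected cis-promoter reporter units, treated 24 h. Gain or loss of signal fitted relative to DMSO.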

[14] = ATG_MRE_CIS: Attagene CIS-FACTORIAL HepG2 Assay for human Metal Responsive Element (MRE) (AID 2282954); details: HepG2 MRE cis-reporter transcription, Attagene multiplex; actives raise or lower the signal
In short: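 HepG2 cells transiently transfected with cis-element-driven reporter units; mRNA measured 24 h after dosing. Reporter transcripts quantified by RT-PCR, FAM labelling, HpaI digestion and capillary electrophoresis; bidirectional fit versus DMSO.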

[15] = molecular target: Paired box protein Pax-6 (Homo sapiens) (UniProt P26367); assay: ATG_Pax6_CIS: Attagene CIS-FACTORIAL HepG2 Assay for human Paired Box 6 (PAX6) (AID 2282956); details: HepG2 CIS-FACTORIAL PAX6 reporter transcription, RNA readout; actives raise or lower the signal
In short: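 After twenty-four hours of chemical exposure, transfected HepG2 cells are harvested for RNA. Cis-promoter reporter transcripts are amplified, fluorescently labelled and sized by capillary electrophoresis, with gain and loss of signal scored against DMSO.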

[16] = ATG_PXRE_CIS: Attagene CIS-FACTORIAL HepG2 Assay for human Pregnane X Receptor Element (PXRE) (AID 2282957); details: HepG2 Attagene CIS-FACTORIAL PXRE reporter, mRNA; actives raise or lower the signal
In short: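 Multiplexed cis-reporter assay in transiently transfected human HepG2 cells; 24 h chemical exposure. Reporter transcripts quantified by RT-PCR with fluorescent labeling and capillary electrophoresis.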

[17] = molecular target: Transcription factor Sp1 (Homo sapiens) (UniProt P08047); assay: ATG_Sp1_CIS: Attagene CIS-FACTORIAL HepG2 Assay for human Specificity Protein 1 (Sp1) (AID 2282961); details: HepG2 Sp1 cis-reporter transcription, actives raise or lower the signal
In short: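 Endogenous Sp1 activity was gauged in human liver HepG2 cells bearing transfected reporter units under a cis-regulating promoter. After 24 h dosing, reporter mRNA was quantified by RT-PCR with capillary electrophoresis, and activity fitted bidirectionally versus DMSO.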

[18] = ATG_SREBP_CIS: Attagene CIS-FACTORIAL HepG2 Assay for human Sterol Regulatory Element Binding (SREBP) (AID 2282962); details: HepG2 Attagene cis-factorial SREBP reporter, mRNA; actives raise or lower the signal
In short: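 Twenty-four hours after chemical dosing of transfected HepG2 cultures, reporter RNA was converted to cDNA, amplified, end-labelled with 6-FAM and resolved by capillary electrophoresis. Responses were fitted relative to DMSO.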

[19] = molecular target: Signal transducer and activator of transcription 3 (Homo sapiens) (UniProt P40763); assay: ATG_STAT3_CIS: Attagene CIS-FACTORIAL HepG2 Assay for human Signal Transducer and Activator of Transcription 3 (STAT3) (AID 2282963); details: HepG2, Attagene cis-factorial STAT3 reporter transcription; actives raise or lower the signal
In short: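 HepG2 cells transiently transfected with multiple cis-element-driven reporter units report endogenous transcription factor activity. After 24 h compound exposure, reporter mRNA is measured by RT-PCR, 6-FAM labelling, HpaI digestion and capillary electrophoresis. Fitted bidirectionally versus DMSO.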

[20] = ATG_TAL_CIS: Attagene CIS-FACTORIAL HepG2 Assay for human TAL Basal Promoter (AID 2282966); details: HepG2 Attagene cis-factorial TAL promoter reporter; actives raise or lower the signal;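 further: background control endpoint measuring basal TAL promoter reporter mRNA not a specific factor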
In short: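 Steps: transfect HepG2 with multiple reporter transcription units; dose 24 h; isolate RNA, reverse-transcribe, PCR-amplify, label with 6-FAM, digest with HpaI; resolve by capillary electrophoresis. Bidirectional fitting against DMSO baseline.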

Measured: AC50

Chain of Transcription factor Sp1 (Homo sapiens) (P08047 whole entry, looked up): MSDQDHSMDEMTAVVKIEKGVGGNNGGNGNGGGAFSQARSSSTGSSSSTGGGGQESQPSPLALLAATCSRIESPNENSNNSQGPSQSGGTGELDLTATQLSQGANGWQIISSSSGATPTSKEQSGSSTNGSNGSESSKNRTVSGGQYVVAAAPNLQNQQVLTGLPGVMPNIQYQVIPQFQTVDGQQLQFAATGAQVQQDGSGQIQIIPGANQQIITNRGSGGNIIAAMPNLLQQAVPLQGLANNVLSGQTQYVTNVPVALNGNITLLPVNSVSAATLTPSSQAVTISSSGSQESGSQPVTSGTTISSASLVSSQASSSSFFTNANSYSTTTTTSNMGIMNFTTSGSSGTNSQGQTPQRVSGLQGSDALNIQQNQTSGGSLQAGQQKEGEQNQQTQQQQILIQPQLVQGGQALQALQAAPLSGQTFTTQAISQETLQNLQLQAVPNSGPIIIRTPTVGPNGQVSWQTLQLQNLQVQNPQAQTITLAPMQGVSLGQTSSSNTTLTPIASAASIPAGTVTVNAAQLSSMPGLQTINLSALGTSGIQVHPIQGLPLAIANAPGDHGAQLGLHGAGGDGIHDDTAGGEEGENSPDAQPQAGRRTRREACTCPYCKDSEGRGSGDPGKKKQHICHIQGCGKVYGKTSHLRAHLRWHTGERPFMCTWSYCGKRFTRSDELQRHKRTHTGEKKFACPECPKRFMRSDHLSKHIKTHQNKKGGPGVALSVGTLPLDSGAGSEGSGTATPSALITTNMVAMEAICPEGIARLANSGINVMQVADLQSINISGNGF
Chain of CCAAT/enhancer-binding protein beta (Homo sapiens) (P17676 whole entry, looked up): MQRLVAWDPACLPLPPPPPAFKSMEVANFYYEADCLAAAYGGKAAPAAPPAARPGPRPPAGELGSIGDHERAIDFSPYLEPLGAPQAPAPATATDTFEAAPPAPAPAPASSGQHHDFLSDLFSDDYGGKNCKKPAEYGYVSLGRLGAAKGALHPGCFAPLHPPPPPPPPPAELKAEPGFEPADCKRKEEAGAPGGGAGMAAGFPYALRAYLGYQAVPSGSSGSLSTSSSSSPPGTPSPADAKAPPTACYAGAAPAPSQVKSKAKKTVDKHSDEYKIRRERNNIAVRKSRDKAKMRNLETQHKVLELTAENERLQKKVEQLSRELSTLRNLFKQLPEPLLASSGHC
Chain of Signal transducer and activator of transcription 3 (Homo sapiens) (P40763 whole entry, looked up): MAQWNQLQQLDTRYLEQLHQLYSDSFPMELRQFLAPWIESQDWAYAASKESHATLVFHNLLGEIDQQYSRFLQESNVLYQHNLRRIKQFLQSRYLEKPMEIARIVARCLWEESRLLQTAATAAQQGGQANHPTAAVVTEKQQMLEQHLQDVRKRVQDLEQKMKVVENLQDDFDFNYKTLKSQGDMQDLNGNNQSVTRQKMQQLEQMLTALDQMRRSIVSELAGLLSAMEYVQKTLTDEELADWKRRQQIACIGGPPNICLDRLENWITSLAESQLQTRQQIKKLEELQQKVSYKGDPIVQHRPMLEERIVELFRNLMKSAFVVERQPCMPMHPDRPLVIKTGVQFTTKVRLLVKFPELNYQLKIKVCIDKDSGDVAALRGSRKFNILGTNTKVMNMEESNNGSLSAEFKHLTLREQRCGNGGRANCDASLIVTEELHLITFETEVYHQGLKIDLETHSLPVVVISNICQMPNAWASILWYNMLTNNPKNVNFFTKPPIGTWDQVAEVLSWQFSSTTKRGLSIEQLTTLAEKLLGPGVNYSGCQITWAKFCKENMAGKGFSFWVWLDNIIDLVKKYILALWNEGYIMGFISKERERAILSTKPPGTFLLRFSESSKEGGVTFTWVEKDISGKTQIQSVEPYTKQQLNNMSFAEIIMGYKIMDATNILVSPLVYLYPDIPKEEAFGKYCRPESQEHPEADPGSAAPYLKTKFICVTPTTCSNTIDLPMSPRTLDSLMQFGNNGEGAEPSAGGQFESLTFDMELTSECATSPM
Chain of Paired box protein Pax-6 (Homo sapiens) (P26367 whole entry, looked up): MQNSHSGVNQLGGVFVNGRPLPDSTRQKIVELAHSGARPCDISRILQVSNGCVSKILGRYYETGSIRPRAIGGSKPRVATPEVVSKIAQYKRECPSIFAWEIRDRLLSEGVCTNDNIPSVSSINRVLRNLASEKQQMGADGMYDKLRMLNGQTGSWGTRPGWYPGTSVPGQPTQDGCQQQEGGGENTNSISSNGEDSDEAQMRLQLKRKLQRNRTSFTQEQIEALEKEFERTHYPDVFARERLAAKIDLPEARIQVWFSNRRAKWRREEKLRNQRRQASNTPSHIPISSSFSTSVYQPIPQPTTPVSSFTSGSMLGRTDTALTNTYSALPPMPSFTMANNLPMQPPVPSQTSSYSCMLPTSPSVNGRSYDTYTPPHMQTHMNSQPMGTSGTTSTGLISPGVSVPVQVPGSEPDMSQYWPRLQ

Brc1ccc(Oc2ccc(Br)cc2)cc1
active: [3] 56.5 µM | [5] 86.9 µM | [16] 27.3 µM
inactive: [1] | [2] | [4] | [6] | [7] | [8] | [9] | [10] | [11] | [12] | [13] | [14] | [15] | [17] | [18] | [19] | [20]

Nc1nnc(-c2ccc([N+](=O)[O-])o2)o1
active: [3] 33.4 µM
inactive: [1] | [2] | [4] | [5] | [6] | [7] | [8] | [9] | [10] | [11] | [12] | [13] | [14] | [15] | [16] | [17] | [18] | [19] | [20]

COc1c2occc2cc2ccc(=O)oc12
inactive: [1] | [3] | [4] | [5] | [6] | [7] | [8] | [9] | [10] | [11] | [12] | [13] | [14] | [15] | [17] | [18] | [19] | [20]
active: [2] 63.8 µM | [16] 27.3 µM

CCC(C)C1N=C(C)C(C)S1 (stereo not given)
inactive: [1] | [2] | [3] | [4] | [5] | [6] | [7] | [8] | [9] | [10] | [11] | [12] | [13] | [14] | [15] | [17] | [18] | [19] | [20]
active: [16] 3.25 µM

CC(=O)c1nccs1
inactive: [1] | [2] | [3] | [4] | [5] | [6] | [7] | [8] | [9] | [10] | [11] | [12] | [13] | [14] | [15] | [16] | [17] | [18] | [19] | [20]

CC(C)CC(=O)O
inactive: [1] | [2] | [3] | [4] | [5] | [6] | [7] | [8] | [9] | [10] | [11] | [12] | [13] | [14] | [15] | [16] | [17] | [18] | [19] | [20]

c1cc(N(CC2CO2)CC2CO2)ccc1Cc1ccc(N(CC2CO2)CC2CO2)cc1 (stereo not given)
inactive: [1] | [5] | [7] | [9] | [10] | [11] | [12] | [13] | [16] | [19] | [20]
active: [2] 99.5 µM | [3] 54.4 µM | [4] 26.3 µM | [6] 34.3 µM | [8] 18.4 µM | [14] 21.3 µM | [15] 9.31 µM | [17] 5.73 µM | [18] 26.4 µM

NC(=O)c1ccc([N+](=O)[O-])cc1Cl
inactive: [1] | [2] | [3] | [4] | [5] | [6] | [7] | [8] | [9] | [10] | [11] | [12] | [13] | [14] | [15] | [16] | [17] | [18] | [19] | [20]
